Sampled rows, rich in hits. Any-hit rate of the full collection: about 6%.
D1 antag = blocks dopamine activation of the human D1 receptor | HEK293 TREx D1 cells, calcium flux, dopamine EC80; active compounds read low | activity change, negative = inhibition, % at 10 µM | AID 504652 | 3.2% of 360,000 active; in the data active means activity change below about -30%; further: on the % scale 0 is the no-effect control and ±100 the full control effect
Target sequence (P21728 whole entry, looked up): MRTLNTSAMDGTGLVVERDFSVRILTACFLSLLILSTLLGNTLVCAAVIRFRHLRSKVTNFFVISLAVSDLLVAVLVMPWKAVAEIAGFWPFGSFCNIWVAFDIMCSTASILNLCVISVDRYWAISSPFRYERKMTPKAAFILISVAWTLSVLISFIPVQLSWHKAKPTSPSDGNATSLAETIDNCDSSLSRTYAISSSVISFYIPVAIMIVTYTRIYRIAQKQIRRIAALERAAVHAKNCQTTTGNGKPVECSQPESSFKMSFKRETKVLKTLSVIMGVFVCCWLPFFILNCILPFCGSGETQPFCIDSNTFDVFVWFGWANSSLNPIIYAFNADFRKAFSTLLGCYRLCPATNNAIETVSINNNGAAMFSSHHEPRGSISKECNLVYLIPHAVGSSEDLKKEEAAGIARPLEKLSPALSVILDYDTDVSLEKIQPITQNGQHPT
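HEK293 T-REx cells expressing inducible, force-coupled D1 receptor; no-wash Ca dye, 30–90 min RT. Cmpd → 180 s read at 1 Hz → EC80 DA → 180 s read.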
DRD3 antagonist = D3 dopamine receptor (human) antagonism; P35462; D3R cells, DiscoveRx beta-arrestin luminescence, antagonist mode; active compounds read low; max response, negative = inhibition, %; 2.5% of 360,000 active; AID 652054; in the data active means max response below about -50%; inconclusive means no clear call, values can overlap the other calls; further: on the % scale 0 is the no-effect control and ±100 the full control effect
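Cells expressing the human receptor were seeded at 1500 cells/well, incubated overnight at 37 degrees C in 5% CO2, then exposed to library compounds with dopamine controls for 90 minutes at 37 degrees C before luminescent detection.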
D1 ag = human D1 receptor agonism; activation, % at 2 µM; 1% of 360,000 active; P21728; AID 504660; HEK293 T-REx D1 cells, calcium flux, agonist mode; in the data active means activation above about 30%; further: 0% is about no effect
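Agonism was scored from calcium flux recorded over 180 s (1 read/s) after pintool compound addition, following a 10-cycle baseline. Cells were inducible force-coupled HEK293 TREx D1, plated overnight at 30 C and loaded with no-wash calcium dye.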
D1 PAM = enhances dopamine response at the human D1 receptor | HEK293 TREx D1 cells, calcium flux, dopamine EC20 potentiation | 0.036% of 360,000 active | P21728 | potentiation, % at 10 µM; in the data active means potentiation above about 30%; further: 0% is about no effect
DRD3 agonist = D3 dopamine receptor (human) agonism | AID 652048 | P35462 | D3R DiscoveRx beta-arrestin cells, luminescence, 90 min | 0.58% of 410,000 active | max activation, %; in the data active means max activation above about 30%; further: 0% is about no effect
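Agonist-mode cell screen: cells plated at 1500/well and incubated overnight at 37 °C, then exposed to library compounds for 90 min at 37 °C. Detection reagent was added for 30–60 min at room temperature, and luminescence was read.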
The depositor's hits bear a star; ? = inconclusive; nt = no result given.

SMILES	D1 antag	DRD3 antagonist	D1 ag	D1 PAM	DRD3 agonist
CCc1nc2c(OCC3COc4ccccc4O3)cccn2c1N(C)C(=O)c1ccccc1F (stereo not drawn)	nt	6.6	nt	nt	0.3
CSc1ccc(COC(=O)CCS(=O)(=O)c2ccc(C)cc2)cc1	-2.5	0.2	3.5	-6.5	-10.9
Cc1cc(C)c(S(=O)(=O)NCCc2cc3c(C)ccc(C)c3[nH]c2=O)c(C)c1	15.5	nt	-0.6	-1.6	-12.1
CCOc1cccc(OCCOCCN(C)Cc2ccccc2)c1	-12.8	-63.9*	3.6	-7.0	-10.9
COc1cc(NC(=O)CCN2CCN(C/C=C/c3ccccc3)CC2)cc(OC)c1	-12.2	-58.6*	7.8	-11.2	2.6
COc1ccc(-c2cc(C(=O)NCc3ccc(F)cc3)no2)cc1	1.0	nt	0.5	-0.3	-17.4
CCC(C(=O)NC(C)(C)C)n1c(-c2ccc3c(c2)OCO3)nc2ccccc21 (stereo not drawn)	nt	2.8	nt	nt	4.3
O=C(CSC1=Nc2ccccc2C2=NC(c3ccccc3)C(=O)N12)NC1CCCCC1 (stereo not drawn)	4.8	-25.9	0.5	12.5	-3.8
CCOC(=O)c1ccc(NC(=O)c2cc(=O)c3cc(CC)ccc3o2)cc1	-4.6	nt	-0.1	0.8	3.5
COc1cccc(NC(CNS(=O)(=O)c2ccc(C)cc2)c2ccccc2)c1 (stereo not drawn)	-7.0	nt	2.4	-2.1	5.2
CC(C)(C)[C@@H]1C=C(C(=O)N2CCOCC2)O[C@H](OCc2ccc(CO)cc2)C1	-9.3	-24.3	-1.2	0.2	-16.1
CC1CCC2C(=O)N(c3ccc(C(=O)Oc4cccc5cccnc45)cc3)C(=O)C2C1 (stereo not drawn)	-8.4	-68.5*	2.4	3.0	-29.8
O=C(O)c1ccc(-c2ccccc2C(F)(F)F)o1	-3.4	24.4	0.0	1.2	4.2
CCN1C(=O)CC(N2CCN(c3ccc(OC)cc3)CC2)C1=O (stereo not drawn)	-0.6	-0.9	0.0	0.3	6.8
COc1ccc([C@H]2CC(=O)C=C(c3cc(OC)ccc3OC)C2)cc1	-34.5*	-4.0	0.2	-2.7	-2.6
COc1ccccc1NS(=O)(=O)c1cccc(-n2c(O)c(C=Nc3ccccc3C(=O)O)c3ccccc3c2=O)c1	5.4	98.4	4.4	-0.1	62.0*
COC(=O)C1=C(C)NC2=C(C(=O)CCC2)C1c1ccsc1 (stereo not drawn)	-2.8	nt	0.8	-4.4	nt
CC(C)CC(C(=O)NCC1CCN(Cc2ccc(F)cc2)CC1)N1Cc2ccccc2C1=O (stereo not drawn)	8.8	nt	2.4	-2.9	-16.1
O=C(CNC(=O)C1CCCC1)OC(C(=O)Nc1cc(C(F)(F)F)ccc1Cl)c1ccccc1 (stereo not drawn)	6.8	nt	9.9	2.2	nt
Cc1ccc(NC(=O)C2CCN(S(=O)(=O)c3ccc(F)cc3)CC2)cc1	-11.0	5.4	-1.1	-0.8	1.4
COc1ccc(-c2ccc3[nH]c4c(c3c2)CCN2C(=O)[C@@H]([C@H](C)O)[C@@H](N(C)C(=O)Nc3ccccc3)C[C@@H]42)cc1	nt	-16.5	nt	nt	-2.0
Fc1ccc(CN2CCCCCCC2)c(F)c1	10.9	-52.9*	4.9	-1.3	-2.5
C/C(=N\NC(=O)C1CCCN(S(=O)(=O)c2ccccc2)C1)c1ccccn1 (stereo not drawn)	-2.0	-90.1*	-0.2	-4.0	-10.3
O=C(NCc1ccccc1)C1=C[C@H](c2ccc(Br)cc2)C[C@H](OCc2ccc(CO)cc2)O1	1.8	-6.3	32.4*	-2.8	-13.8
Fc1ccccc1N1CCN(C2CCN(Cc3c[nH]c4ccccc34)CC2)CC1	-7.0	-60.2*	46.5*	-7.3	-29.3
SMILES	D1 antag	DRD3 antagonist	D1 ag	D1 PAM	DRD3 agonist
CC(=O)Oc1c(I)cc(I)cc1C(=O)Nc1ccc(Cl)cc1	-25.8	-9.4	19.7	-6.3	8.0
Cc1ccc(CSc2nncn3c2cc2sccc23)cc1	3.0	nt	1.8	-1.1	-1.0
C=CCc1cc(OC)ccc1OCCN(C)Cc1ccccc1	12.1	-58.9*	8.2	-5.2	-26.2
COc1cc(S(=O)(=O)N2CCOCC2)ccc1NC(=O)COC(=O)CC12CC3CC(CC(C3)C1)C2	-6.7	-52.7*	2.2	-2.4	-5.6
CN1CCN(c2ccc(NC(=O)CSc3ccccc3)cc2F)CC1	-53.1*	?	6.4	-16.9	-5.0
CCOc1ccc(Oc2ccccc2NC(=O)CSCC(=O)Nc2cc(C)on2)cc1	-43.6*	2.3	13.4	-6.2	-7.2
Cc1cc2c(cc1C)-c1nnnn1C(N1CCC(Cc3ccccc3)CC1)C(=O)N2 (stereo not drawn)	nt	39.5	nt	nt	17.0
CCOC(=O)N1CCN(C(=O)c2ccc(Oc3ccc([N+](=O)[O-])cc3)cc2)CC1	-26.4	-4.0	11.3	-9.3	1.0
COc1ccc(S(=O)(=O)Nc2cccc(-c3ccc(N4CCOCC4)nn3)c2)cc1F	-37.4*	nt	-1.2	1.8	2.9
O=C(Cc1ccc(Br)cc1)NC1CCN(Cc2ccccc2)CC1	-4.2	-4.2	8.3	-6.4	-12.8
COc1ccc2c(c1)CCc1c(C(=O)Nc3cc(OC)c(Cl)cc3OC)noc1-2	-23.3	nt	2.5	-1.1	0.1
NS(=O)(=O)c1ccc(NC(=S)N2CCN(c3cccc(Cl)c3)CC2)cc1	-8.5	?	3.8	-2.5	2.1
CC1CCCCC1Nc1nc2ccc(Cl)cc2n2cnnc12 (stereo not drawn)	0.6	4.1	0.5	-5.5	35.0*
CCOc1cccc2cc(-c3nc4sc5c(c4c(=O)[nH]3)CCC(C(C)(C)C)C5)c(=O)oc12 (stereo not drawn)	-2.1	nt	1.3	-3.0	-5.4
O=C(Nc1ccc(Oc2cccnc2)cc1)C1CCN(Cc2cccc(Cl)c2)CC1	-37.0*	-11.4	49.4*	-11.9	-6.3
COc1ccc(C(=O)/C=C2\Sc3ccccc3N2C)cc1	-21.1	-16.5	0.3	2.3	-13.4
Cc1cc(C)c(NC(=O)CCn2c(=O)c3cccn3c3ccccc32)c(C)c1	-49.3*	nt	13.3	3.3	10.8
N=c1n(Cc2ccccc2)c2ccccc2n1CC(O)COc1ccc(Cl)cc1Cl (stereo not drawn)	-6.9	3.8	87.4*	32.0*	2.3
Nc1ccc(C(=O)Oc2ccccc2)c(O)c1	nt	nt	nt	nt	-13.6
Cc1cccc(S(=O)(=O)Nc2cccc3c2C(=O)c2ccccc2-3)c1	2.6	12.9	49.7*	1.7	2.4
Cc1ccc([C@H]2C(C(=O)O)=CC[C@@H](c3ccc(C(C)C)cc3)N2S(=O)(=O)c2ccc(C)cc2)cc1	nt	-63.8*	nt	nt	-34.2
CCn1cc(C(=O)NCc2ccccc2)c(=O)c2cc(S(=O)(=O)N3CCCCCC3)ccc21	0.7	nt	2.3	4.0	-6.0
COc1ccccc1C(C)NCC(=O)Nc1c(F)cccc1F (stereo not drawn)	8.0	-56.0*	0.9	-1.9	-28.3
CNC(=S)N/N=C(\C)c1ccc(Cl)c(Cl)c1	1.9	-6.2	-3.6	2.6	-2.5
Cc1cn([C@H]2C[C@H](O)[C@@H](/C=C/C(=O)NCc3ccc4c(c3)OCO4)O2)c(=O)[nH]c1=O	nt	9.7	nt	nt	9.4
C[C@@H]1CN([C@H](C)CO)S(=O)(=O)c2ccc(-c3ccc(C#N)cc3)cc2O[C@H]1CN(C)C(=O)Nc1cc(F)ccc1F	nt	13.8	nt	nt	4.0
CC(C)C(NC(=O)c1ccccc1F)C(=O)NCc1ccccc1 (stereo not drawn)	-57.3*	15.7	0.1	-8.6	0.3
CS(=O)(=O)N1CCC(C(=O)NCCN2CCN(Cc3ccccc3)CC2)CC1	10.9	-101.2*	2.9	3.6	-1.7
CC(=O)c1cccc(NC(=O)CCn2nc(C)c(S(=O)(=O)N(C)C)c2C)c1	-47.1*	nt	0.3	-1.0	4.7
N#C/C(=C\c1ccc(N2CCCCC2)o1)C(N)=O	0.0	-4.5	36.9*	-6.6	0.3
